# Assay outcomes as filed in PubChem BioAssay.
# In the library only some 10% were active in any assay of this set; here they are far more common.
# FLuc inh: Firefly luciferase inhibition profiling of diverse chemical library using quantitative high-throughput screening; purified P. pyralis luciferase, luminescence, biochemical; Potency, µM (highest dose often 115 µM), most hits filed as inhibitors; 76,000 compounds, 2.5% hits; AID 1347043, 2019; further: nearly all actives have a fitted effect of over 65% in size
#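 Luminescence read by CCD imager after adding enzyme (10nM final) to wells holding compound, titrated in qHTS. Substrates 10uM each D-luciferin and ATP; buffer 50mM Tris acetate pH 7.5, 10mM Mg acetate, Tween-20, BSA.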
# 3T3 cytotox: Cytotoxic Profiling in NIH 3T3 Cell Line of Diverse Libraries Using Quantitative High-Throughput Screening; NIH 3T3 viability, CellTiter-Glo ATP luminescence, 48-72 h; Potency, µM (highest dose often 96.7 µM), most hits filed as inhibitors; 94,000 compounds, 4.3% hits; AID 1345082, 2018; further: nearly all actives have a fitted effect of over 55% in size
#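 Luminescent ATP readout (CellTiter-Glo, 10 min RT) after 48 or 72 hr compound exposure of NIH 3T3 cells seeded at 400 cells/well in 1536-well format; quantitative HTS.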
# HEK cytotox: Cytotoxic Profiling in HEK 293 Cell Line of Diverse Libraries Using Quantitative High-Throughput Screening. Potency, µM (highest dose often 115 µM), actives largely listed as inhibitors. HEK 293 viability, ATP luminescence (CellTiter-Glo), 48-72 h. 94,000 compounds, 6.6% hits. AID 1345083, 2018; further: nearly all actives have a fitted effect of over 60% in size
#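 250 HEK 293 cells/well; compound by pintool; incubated 48 or 72 hr at 37 degree Celsius; CellTiter-Glo added, 10 min RT, luminescence imaged.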
# NPR1 antag: Natriuretic polypeptide receptor (hNpr1) antagonism - Primary qHTS; Atrial natriuretic peptide receptor 1 (Homo sapiens), P16066; HEK293 hNpr1 GloSensor cGMP, ANP-stimulated luminescence; Potency, µM (titrated, usually from 46.3 µM), actives largely listed as inhibitors; 76,000 compounds, 1.6% hits; AID 1347048, 2019; calls by dose curve; further: nearly all actives have a fitted effect of over 60% in size
#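 HEK293 cells stably expressing human Npr1 and cGMP GloSensor pGS-40F, loaded 2 h with 2% GloSensor reagent, given compound 30 min at room temperature. Luminescence read before and 20 min after 0.1 nM hNppA.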
# GPT2 inhibitor: Primary qHTS assay for inhibitors of Glutamate pyruvate transaminase 2 (GPT2). Alanine aminotransferase 2 (Homo sapiens), Q8TD30. Recombinant GPT2, coupled pyruvate oxidase/HRP Amplex Red fluorescence. Potency, µM (series often up to 57.7 µM), usual class: inhibitors. 100,000 compounds, 0.25% hits. AID 1671188, 2021; further: nearly all actives have a fitted effect of over 60% in size
# Target sequence (Q8TD30 whole entry, looked up): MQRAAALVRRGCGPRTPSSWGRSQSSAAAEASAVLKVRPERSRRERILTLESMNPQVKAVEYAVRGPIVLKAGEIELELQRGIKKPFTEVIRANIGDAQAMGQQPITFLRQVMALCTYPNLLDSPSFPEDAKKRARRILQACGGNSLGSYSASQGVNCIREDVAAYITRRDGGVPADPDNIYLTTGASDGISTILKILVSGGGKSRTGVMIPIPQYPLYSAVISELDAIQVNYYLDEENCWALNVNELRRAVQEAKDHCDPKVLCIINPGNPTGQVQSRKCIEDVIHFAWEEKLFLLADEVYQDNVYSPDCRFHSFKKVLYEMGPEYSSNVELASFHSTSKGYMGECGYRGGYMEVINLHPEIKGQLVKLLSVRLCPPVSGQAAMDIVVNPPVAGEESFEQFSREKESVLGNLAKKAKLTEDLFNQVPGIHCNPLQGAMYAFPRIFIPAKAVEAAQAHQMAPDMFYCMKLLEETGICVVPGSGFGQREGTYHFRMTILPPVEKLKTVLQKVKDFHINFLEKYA
#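 Inhibition is scored from Amplex Red fluorescence generated when pyruvate oxidase and HRP act on pyruvate released by GPT2. Reactions contain 10ng/uL enzyme, 250uM a-KG and 2mM L-alanine and run 30 min at room temperature.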
# Hits are given with their value; n = inactive; u = inconclusive; x = no result shown; ! = a repeat was not active. Unless noted, the call rests on the fitted dose curve; in most records, active means well fitted curve in the direction sought with a large enough effect; inconclusive means small, poorly fitted or top-dose-only effect, or another doubt; inactive means no such curve, though single readings can be large; an effect the other way counts as inactive or inconclusive.
SMILES,FLuc inh,3T3 cytotox,HEK cytotox,NPR1 antag,GPT2 inhibitor
O[C@@H]1C[C@@H](c2nc(-c3ccc4c(c3)OCO4)no2)N(C2CCOCC2)C1,n,n,n,n,n
O=S(=O)(c1ccccc1)N1CCN(c2cc(C3CC(O)C3)ncn2)CC1 (configuration not stated),n,u,39.8µM!,n,n
Cc1ccccc1-n1nc(C)c(CCC(=O)N(C)C(C)C)c1Oc1ccccc1F,n,u,44.7µM,n,n
COc1ccc(S(=O)(=O)N2CCCC2c2nncn2Cc2ccncc2)cc1OC (configuration not stated),n,n,n,n,n
Cn1cc(-c2cnc(NC(=O)c3c[nH]c4ccccc34)c3c2CCO3)cn1,n,u,n,n,n
COc1cccc(CNC(=O)CNC(=O)c2ccc(-c3cnc4ccccc4c3)cc2)c1,x,n,u,x,n
O=C(NCc1ccccc1Cl)C1CCc2nnc(-c3cccc(C(F)(F)F)c3)n21 (configuration not stated),x,n,n,x,n
CC(=O)N1CCC(N2C[C@@H]3C[C@H]2C(=O)N(Cc2ccc(OC(F)(F)F)cc2)c2ccccc2O3)CC1,n,u,u,n,n
O=C(CCC1CCN(C(=O)c2ccccc2F)CC1)NCc1ccco1,u,n,n,n,n
CC(C)NC(=O)c1coc(COc2ccc3c(c2)C(c2cccc(F)c2)N(C(=O)C2CC2)CC3)n1 (configuration not stated),n,22µM,u,n,n
Cn1ncc2c(C(=O)NCC(=O)c3ccccc3)cc(-c3ccccc3F)nc21,x,n,u,x,x
Cc1ccc2c(c1)N1C(=O)OC[C@@H]1CCN(C(=O)c1cc(C)on1)C2,n,n,n,n,n
Cc1cc(C)n(C2CCN(c3nccc(-c4ccccn4)n3)C2)n1 (configuration not stated),44.7µM,n,n,n,n
CC1=C[C@@H](CNC(=O)c2cncnc2)[C@H](C(C)C)C[C@H]1Cc1nnc(-c2ccccc2F)o1,n,u,u,n,n
Cc1nc(-c2cccc(Cl)c2)n(CC(=O)Nc2ccccc2)c(=O)c1CCO,n,u,45µM,n,n
O=C(NCc1cccnc1)c1ccc(N2CCC(NCCCn3ncc4ccccc43)CC2)cc1,n,18µM,u,n,n
COc1ccc(C(=O)N2CCC(Cc3nncn3C)C2)cc1 (configuration not stated),u,n,n,n,n
COc1ccccc1Nc1ccnc(N2CCC(NC(=O)c3ccccc3)CC2)n1,x,n,u,x,n
COc1ccccc1-c1ccc(C(=O)N2CCC(NC(=O)C3CCCC3)CC2)cc1,x,u,u,x,n
COC(=O)NC1CCN(Cc2ccc(-c3ccsc3)cc2)C1 (configuration not stated),x,u,100µM,x,n
COC[C@H]1CCCN1C(=O)CC[C@H]1CNC(=O)[C@@H]2[C@@H](CCN2CC2CC2)N1C,n,n,n,n,n
Cc1ccc(C(=O)N2CCC3(CC2)N=C(c2ccccc2)NO3)cc1,n,n,u,n,n
O=Cc1ccccc1-c1cnc2ccccc2c1,x,79.4µM,n,x,n
O=C(NC1CC1)c1ccc2c(c1)OCCN(c1cccc(OC(F)(F)F)c1)C2,n,u,u,u,n
COc1ncccc1-c1nccc2c(=O)cc(N(C)c3ccccc3)oc12,n,35µM,u,n,n
SMILES,FLuc inh,3T3 cytotox,HEK cytotox,NPR1 antag,GPT2 inhibitor
CSc1ccc(-c2cccc(C(=O)NCC(=O)NCC3CC3)c2)cc1,x,u,u,x,n
O=c1[nH]c(C2CCCN(Cc3ccsc3)C2)nn1-c1ccc(Cl)cc1 (configuration not stated),n,u,u,n,n
COc1ccc(Nc2cnc3ccc(-c4ccc(F)cc4)nn23)cc1OC,u,u,u,n,n
O=C1CC(c2ccccc2)N(Cc2ccc(F)c(F)c2)CCCCCN1 (configuration not stated),n,40µM,u,n,n
Cn1ncc2c(C(=O)NCCc3c[nH]c4ccccc34)cc(-c3ccc(C(F)(F)F)cc3)nc21,x,39.8µM,u,x,x
CCN1c2cc(C(=O)Nc3ccc(OC)c(Cl)c3)ccc2C(=O)N2CCCCCC21 (configuration not stated),n,u,11.2µM,n,n
C[C@]1(OC(=O)/C=C/c2ccc(O)cc2)C[C@@H](O)[C@]2(O)C=CO[C@@H](O[C@@H]3O[C@H](CO)[C@@H](O)[C@H](O)[C@H]3O)C12 (some centres not stated),x,x,x,x,n
O=C(c1ccccc1F)N1CC(Oc2ccc(-c3nc(-c4ccccc4)no3)cc2)C1,u,44.7µM,28.2µM,7.08µM,n
Cn1ncc2c(C(=O)Nc3cccc(Cl)c3)cc(-c3ccc(Cl)cc3Cl)nc21,x,32µM,22µM,x,n
Cc1ccc(C2Cn3cnc(C(=O)N4CCC(C(=O)NCc5cc(F)ccc5F)CC4)c3CO2)cc1 (configuration not stated),39.8µM,n,n,n,n
COc1ccccc1C(=O)N1CCCn2nc(C)c(-c3ccccc3C(C)C)c21,n,u,89.1µM,n,n
Cc1ccc(OC(=O)N2CCC(Oc3ccc4c(cnn4CCC(=O)O)c3)CC2)cc1,n,35.5µM,n,n,n
Cc1noc(C)c1-c1cc2cc(C(C)C)oc2c(Nc2ccn(C)n2)n1,n,u,63.1µM,n,n
COc1ccc(CN2CCNc3cnc(OCc4cccnc4)cc3C2)cn1,n,n,u,u,n
O=C(NC1CCCCC1)C1CN(C(=O)c2ccccc2)CC12CCOCC2 (configuration not stated),n,n,n,n,n
Cc1ccccc1Nc1cnc2ccc(N3CCOCC3)nn12,n,u,56µM,u,u
CCC(=O)N1CCc2c(C(=O)Nc3ccc(OC)cc3OC)cccc21,n,n,n,n,n
Cc1ccsc1CN1CCCC(c2nc(CCOCC3CCOCC3)no2)C1 (configuration not stated),n,n,u,n,u
CN1c2cc(C(=O)Nc3ccc(F)c(Cl)c3)ccc2C(=O)N2CCCCCC21 (configuration not stated),u,n,u,n,n
COC(=O)CNC(=O)c1cc(-c2cc(Cl)cc(Cl)c2)c2cccn2n1,x,u,u,x,n
Cc1nc(-c2cccc(Cl)c2)n(CC(=O)Nc2ccccc2F)c(=O)c1CCO,n,u,45µM,n,n
C[C@H]1CN(C(=O)C2CCCC2)C[C@@H]1c1nc(-c2ccccc2)no1,u,32µM,u,n,n
CCCCOc1ccc(C(=O)CCN2CCCCC2)cc1,x,x,x,x,n
CNC(C)c1ccc(OC(F)(F)F)cc1 (configuration not stated),x,n,n,x,n
O=C(Cc1c[nH]c2ncc(-c3ccc(Oc4ccccc4)cc3)cc12)NCc1cccnc1,n,u,40µM,u,n
CC1=C[C@@H](CNC(=O)CN(C)C)[C@H](C(C)C)C[C@H]1Cc1nc2ccc(C)cc2[nH]1,n,79.4µM,u,n,n
